Assay in all cases: glycan array binding signal (z-score within array); higher = stronger binding
Holding throughout (details): glycan notation: IUPAC condensed, linker removed

For one experiment, the target named is Fuc(a1-2)Gal(b1-3)GlcNAc. An outline of the steps:
(§1)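 Columns mapping to the same glycan were averaged after glycan names were converted to IUPAC-condensed notation. The data come from 3228 arrays in the Consortium for Functional Glycomics database, limited to those with an available protein sequence. Binding is reported as a within-array Z-score averaged across arrays of one protein sequence and across linkers.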

For experiment [1], the target named is Fuc(a1-2)Gal(b1-3)GlcNAc(b1-2)Man(a1-3)[Fuc(a1-2)Gal(b1-3)GlcNAc(b1-2)Man(a1-6)]Man(b1-4)GlcNAc(b1-4)[Fuc(a1-6)]GlcNAc. A digest of the protocol:
as §1

Experiment [2] has as its target Fuc(a1-2)Gal(b1-4)GlcNAc(b1-2)Man. An outline of the steps: as §1
Experiment [3] concerns the target Fuc(a1-2)Gal(b1-4)[Fuc(a1-3)]GlcNAc. A digest of the protocol: as §1
Experiment [4] addresses Fuc(a1-2)[Gal(a1-3)]Gal(b1-4)GlcNAc(b1-2)Man. An outline of the steps:
as §1

Experiment [5] concerns the target Fuc(a1-2)[GalNAc(a1-4)]Gal(b1-4)GlcNAc. A digest of the protocol: as §1
Experiment [6] deals with Gal(a1-3)Gal(b1-4)[Fuc(a1-3)]GlcNAc. An outline of the steps: as §1
Experiment [7] concerns the target Gal(b1-3)GlcNAc(b1-2)[Gal(b1-3)GlcNAc(b1-6)]Man(a1-6)[Gal(b1-3)GlcNAc(b1-2)Man(a1-3)]Man(b1-4)GlcNAc(b1-4)GlcNAc. A digest of the protocol: as §1
Experiment [8] concerns the target Gal(b1-3)GlcNAc(b1-3)Gal(b1-4)Glc. A digest of the protocol:
as §1

In experiment [9] the target is Gal(b1-3)GlcNAc(b1-3)GalNAc. A digest of the protocol: as §1
Experiment [10] has as its target Gal(b1-3)GlcNAc(b1-6)GalNAc. An outline of the steps:
as §1

Experiment [11] addresses Gal(b1-3)[Neu5Ac(b2-6)]GalNAc. An outline of the steps:
as §1

Experiment [12] deals with Gal(b1-4)GlcNAc(b1-2)Man(a1-3)[Gal(b1-4)GlcNAc(b1-2)Man(a1-6)]Man(b1-4)GlcNAc(b1-4)GlcNAc. A digest of the protocol:
as §1

The target of experiment [13] is Gal(b1-4)GlcNAc(b1-2)Man(a1-3)[Gal(b1-4)GlcNAc(b1-2)Man(a1-6)]Man(b1-4)GlcNAc(b1-4)[Fuc(a1-6)]GlcNAc. A digest of the protocol:
as §1

Experiment [14] deals with Gal(b1-4)GlcNAc(b1-2)Man(a1-3)[GlcNAc(b1-2)Man(a1-6)]Man(b1-4)GlcNAc(b1-4)GlcNAc. An outline of the steps: as §1
Experiment [15] deals with Gal(b1-4)GlcNAc(b1-2)Man(a1-3)[GlcNAc(b1-4)][Gal(b1-4)GlcNAc(b1-2)Man(a1-6)]Man(b1-4)GlcNAc(b1-4)GlcNAc. An outline of the steps: as §1
Experiment [16] deals with Gal(b1-4)GlcNAc(b1-2)Man(a1-6)[GlcNAc(b1-2)Man(a1-3)]Man(b1-4)GlcNAc(b1-4)GlcNAc. An outline of the steps: as §1
In experiment [17] the target is Gal(b1-4)GlcNAc(b1-3)Gal(b1-4)GlcNAc(b1-3)Gal(b1-4)GlcNAc(b1-3)Gal(b1-4)GlcNAc(b1-2)Man(a1-3)[Gal(b1-4)GlcNAc(b1-3)Gal(b1-4)GlcNAc(b1-3)Gal(b1-4)GlcNAc(b1-3)Gal(b1-4)GlcNAc(b1-2)Man(a1-6)]Man(b1-4)GlcNAc(b1-4)GlcNAc. A digest of the protocol: as §1
In a further experiment the target is Gal(b1-6)Gal. An outline of the steps:
as §1

Experiment [18] has as its target Gal3S(b1-4)[Fuc(a1-3)]GlcNAc6S. A digest of the protocol: as §1
Another experiment addresses GalNAc(b1-3)Gal. A digest of the protocol: as §1
A further experiment has as its target GalNAc3S(b1-4)GlcNAc3S. A digest of the protocol:
as §1

In experiment [19] the target is GlcNAc(a1-4)Gal(b1-4)GlcNAc(b1-3)Gal(b1-4)GlcNAc(b1-3)Gal(b1-4)GlcNAc. An outline of the steps: as §1
For experiment [20], the target named is GlcNAc(b1-2)Man(a1-3)[GlcNAc(b1-2)Man(a1-6)]Man(b1-4)GlcNAc(b1-4)[Fuc(a1-6)]GlcNAc. An outline of the steps:
as §1

Only a selection was taken, and the strongest signals are over-represented in it overall.

B1: PVL (Psathyrella velutina), Q309D1_9AGAR (protein)
chain: MSVVVISQALPVPTRIPGVADLVGFGNGGVYIIRNSLLIQVVKVINNFGYDAGGWRVEKHVRLLADTTGDNQPDVVGFGENGVWISTNNGNNTFVDPPKMVLANFAYAAGGWRVEKHIRFMADLRKTGRADIVGFGDGGIYISRNNGGGQFAPAQLALNNFGYAQGWRLDRHLRFLADVTGDGLLDVVGFGENQVYIARNSGNGTFQPAQAVVNNFCIGAGGWTISAHPRVVADLTGDRKADILGFGVAGVYTSLNNGNGTFGAVNLVLKDFGVNSGWRVEKHVRCVSSLTNKKVGDIIGFGDAGVYVALNNGNGTFGPVKRVIDNFGYNQGWRVDKHPRFVVDLTGDGCADIVGFGENSVWACMNKGDGTFGPIMKLIDDMTVSKGWTLQKTVRYAANLYL
Take B1: the “glycan array binding signal (z-score)” value is -0.372 with Fuc(a1-2)Gal(b1-3)GlcNAc; -0.362 in [1]; -0.366 in [2]; -0.367 in [3]; -0.372 in [4]; -0.335 in experiment [5]. In addition, the “glycan array binding signal (z-score)” value in experiment [6] was -0.368; in experiment [7], -0.349; in experiment [8], -0.359; in experiment [9], -0.36; in experiment [10], -0.364; in experiment [11] it was -0.366. In addition, the “glycan array binding signal (z-score)” value was -0.369 in experiment [12]; -0.555 in [13]; 0.543 in experiment [14]; -0.369 in experiment [15]; 0.45 in experiment [16]; 0.956 in [17]. In addition, the “glycan array binding signal (z-score)” value with Gal(b1-6)Gal was -0.37; in [18], -0.344; in the experiment with GalNAc(b1-3)Gal, -0.243; with GalNAc3S(b1-4)GlcNAc3S it was -0.369; in experiment [19] it was 4.19; in experiment [20], 0.519.

The values above are taken from the supplement of paper PMC8728848.
